Compounds with a hit are over-represented: about 6% of the library has one in this group of screens.
DRD3 agonist = D3 dopamine receptor (human) agonism; P35462; D3R DiscoveRx beta-arrestin cells, luminescence, 90 min; max activation, %; 0.58% of 410,000 active; AID 652048; in the data active = max activation above about 30%; also: 0% is about no effect
Target sequence (P35462 whole entry, looked up): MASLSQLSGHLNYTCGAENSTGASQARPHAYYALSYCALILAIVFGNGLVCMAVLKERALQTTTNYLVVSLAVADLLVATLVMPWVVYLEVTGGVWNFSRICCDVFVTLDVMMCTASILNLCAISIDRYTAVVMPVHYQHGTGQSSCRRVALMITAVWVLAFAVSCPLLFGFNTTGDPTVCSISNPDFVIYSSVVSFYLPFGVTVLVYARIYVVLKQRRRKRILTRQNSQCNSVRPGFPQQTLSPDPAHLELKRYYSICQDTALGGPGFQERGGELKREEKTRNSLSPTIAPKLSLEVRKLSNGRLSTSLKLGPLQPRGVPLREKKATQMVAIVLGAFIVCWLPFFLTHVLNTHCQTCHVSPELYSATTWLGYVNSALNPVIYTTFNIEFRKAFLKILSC
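Agonist mode: compounds and dopamine controls were applied to plated cells for 90 min at 37 degrees C after an overnight attachment at 1500 cells/well. Luminescent read-out followed 30 - 60 minutes at room temperature with DiscoveRx detection reagent.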
D1 PAM = enhances dopamine response at the human D1 receptor; P21728; 0.036% of 360,000 active; HEK293 TREx D1 cells, calcium flux, dopamine EC20 potentiation; AID 504651; potentiation, % at 10 µM; in the data active = potentiation above about 30%; also: 0% is about no effect
D3 antag = D3 dopamine receptor (human) antagonism; P35462; D3R cells, DiscoveRx beta-arrestin luminescence, antagonist mode; active compounds read low; max response, negative = inhibition, %; 2.5% of 360,000 active; AID 652054; in the data active = max response below about -50%; also: % is scaled to controls: 0 for no effect and ±100 for the full control effect
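Cells plated overnight at 1500 cells/well, then exposed to library compounds with dopamine controls for 90 minutes at 37 degrees C. DiscoveRx reagent added for 30–60 minutes at room temperature; luminescence read, quantitative HTS format.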
D1 antag = antagonists of human D1 dopamine receptor | activity change, negative = inhibition, % at 10 µM | 3.2% of 360,000 active | HEK293 TREx D1 cells, calcium flux, dopamine EC80; active compounds read low; in the data active = activity change below about -30%; also: % is scaled to controls: 0 for no effect and ±100 for the full control effect
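Antagonism measured as reduced calcium response to an EC80 dopamine addition following 180 s compound pre-read; cells were inducible HEK293 Trex D1 plated overnight at 30 C, read kinetically at 1 cycle/sec.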
D1 agonist = activates the human D1 dopamine receptor; P21728; HEK293 T-REx D1 cells, calcium flux, agonist mode; activation, % at 2 µM; 1% of 360,000 active; AID 504660; in the data active = activation above about 30%; also: 0% is about no effect
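Inducible HEK293 T-REx D1 cells, force-coupled to calcium signalling, were plated at 4000 cells/well with tetracycline and held overnight at 30 C. After no-wash calcium dye loading, compound-evoked calcium rise over 180 s flagged agonists.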
The depositor's hits bear a star; ? = inconclusive; / = no result given; ! = not confirmed by another sample.

SMILES | DRD3 agonist | D1 PAM | D3 antag | D1 antag | D1 agonist
O=C(CN1C(=O)NC(Cc2ccccc2)C1=O)Nc1ccc(F)cc1 (stereo not drawn) | 24.1 | -8.8 | -11.0 | -86.3* | 1.7
COc1cc([N+](=O)[O-])cc(/C=N/NC(=O)C(C)Nc2ccccc2C)c1O (stereo not drawn) | -20.0 | -10.2 | -98.3* | 1.0 | 0.1
O=C(CNC(=O)c1ccc(-c2ccccc2)cc1)OC(C(=O)Nc1cc(C(F)(F)F)ccc1Cl)c1ccccc1 (stereo not drawn) | / | -0.1 | / | 0.1 | 5.7
Fc1ccccc1-c1nc(N2CCN(c3cccc(Cl)c3)CC2)c2ccccc2n1 | -0.8 | 0.5 | / | 9.8 | 3.2
COC(=O)c1cc(NC(=O)Nc2cccc(Cl)c2)ccc1Cl | -10.1 | -10.4 | -15.8 | -41.4* | 24.6
CCCCN(CC)C(=O)CCNS(=O)(=O)c1ccc2c(c1)c(=O)n(C)c(=O)n2C | -0.4 | -2.7 | / | 3.0 | -0.2
CS(=O)(=O)c1ncc(Cl)c(C(=O)Nc2ccc(N3CCOCC3)cc2)n1 | -28.7 | -6.5 | -77.9* | -35.4* | -2.9
Cc1ccc(NS(=O)(=O)c2ccc3c(c2)[C@H]2C=CC[C@H]2[C@@H](c2ccc(F)cc2)N3)cc1C | 1.5 | -1.1 | / | -15.2 | 5.4
CC(C)(C)c1ccc(OCCn2cc(C(=O)c3ccco3)c3ccccc32)cc1 | 2.5 | -4.7 | / | -3.1 | 7.2
COc1ccc(-c2cc(=O)oc3cc(OCc4nn[nH]n4)ccc23)cc1 | -4.8 | 2.4 | -53.3* | 18.6 | 2.0
Oc1ccc(COCc2ccc(F)cc2)c2cccnc12 | / | -7.5 | / | -6.5 | 2.7
CCOc1cc(/C=N/NC(=O)c2cc(-c3cccc(OC)c3)nc3ccccc23)ccc1O | 35.1* | / | 96.4 | / | /
Cc1ccc2nc(SCc3ccc([N+](=O)[O-])cc3)nc(C)c2c1 | 11.8 | 2.2 | -15.5 | 4.1 | 0.1
CCOC(=O)Cc1csc(NC(=O)c2cccc([N+](=O)[O-])c2)n1 | -8.0 | -10.2 | -5.1 | -30.6* | 8.9
CN(C)c1ccc(O)c2c1C[C@H]1C[C@H]3[C@H](N(C)C)C(=O)C(C(N)=O)=C(O)[C@@]3(O)C(=O)C1=C2O | 73.3*! | / | / | / | /
Cc1ccc(Cl)cc1N1CCN(S(=O)(=O)c2cn(C)cn2)CC1 | 4.6 | -3.8 | 16.0 | -34.6* | 13.2
CCCN(CCC)CCCNC(=O)c1cc2c(-c3ccc(OC)c(OC)c3)nn(C)c2s1 | -14.8 | 0.6 | -91.7* | 4.7 | 0.7
O=C(Nc1cccc(N2CCCC2)c1)c1cccs1 | -33.3 | 0.7 | -50.9* | 11.8 | -0.5
Cc1cc(Cl)n2c(nc3ccccc32)c1C#N | -16.3 | -5.0 | -72.9* | 10.1 | 0.4
O=C(c1ccc(Cl)c(S(=O)(=O)NCc2ccccc2)c1)N1CCN(c2ccccn2)CC1 | 15.5 | -0.6 | -70.7* | 6.6 | 2.9
CCOC(=O)N1CCC(N(CCCOC)C(=O)Nc2cccc(OC)c2)CC1 | -7.3 | 1.0 | 17.8 | -31.4* | 1.7
COc1ccc2cc([C@@H](C)C(=O)O)ccc2c1 | -12.6 | -4.7 | -28.1 | 9.4 | -1.2
Cc1cc(C)n(CC(=O)N/N=C/c2cc(Br)cc([N+](=O)[O-])c2O)n1 | -11.7 | 3.1 | -66.4* | -6.1 | 0.3
COc1ccccc1C(CNc1ncnc2sc(C)c(C)c12)N(C)C (stereo not drawn) | -12.0 | -0.1 | -5.5 | -8.2 | -2.0
COc1ccccc1S(=O)(=O)Cc1ccc(C(=O)NC2CCCCCC2)o1 | -7.3 | -13.5 | 6.5 | 12.9 | 0.9
SMILES | DRD3 agonist | D1 PAM | D3 antag | D1 antag | D1 agonist
COC(=O)c1ccc2c(=O)n(NC(C)=O)c(=S)[nH]c2c1 | -14.7 | 10.0 | 11.0 | -13.4 | 1.0
Cc1nc2ccc(NC(=O)COc3ccccc3)cc2s1 | -4.7 | 2.9 | 10.0 | -9.5 | 1.2
Cc1ccccc1C(=O)NC1CCN(Cc2nnnn2C2CCCC2)CC1 | 0.1 | -5.6 | ? | -12.0 | -1.1
CC1(c2ccc(OC(F)F)cc2)NC(=O)N(CC(=O)Nc2ccc(F)cc2)C1=O (stereo not drawn) | 5.4 | -3.5 | -9.3 | -1.4 | 19.1
COc1cc(/C=N/NC(=O)C2COc3ccccc3O2)ccc1O (stereo not drawn) | -11.2 | 7.0 | -56.4* | -9.6 | 4.9
COc1ccc(C)cc1N(C)C(=O)c1sc2nc3n(c(=O)c2c1C)CCCCC3 | -0.1 | -3.6 | / | -12.2 | 43.4*
CC(C)(C)c1cc[n+](-c2[nH]c(=O)sc2/C=N/NC([S-])=Nc2ccccc2)cc1 | -0.7 | -1.9 | -8.1 | 4.3 | 90.5*
Cc1nn(C)c(C)c1S(=O)(=O)N(CC(=O)N1CCN(c2ccccc2)CC1)c1ccc(C(C)C)cc1 | -7.5 | -1.6 | / | 5.4 | -2.5
CCOC(=O)c1sc(N/N=C/c2ccc(N(C)C)cc2)nc1C | 9.6 | -10.8 | 1.8 | -46.6* | -0.5
O=C(Nc1ccc(Cl)cc1F)c1cc(S(=O)(=O)NC2CCCCCC2)ccc1F | 0.0 | 0.4 | / | -4.8 | 10.6
CC(C#N)(Nc1ccc(Cl)cc1)c1cccnc1 (stereo not drawn) | -18.1 | -2.3 | -60.8* | 3.4 | 4.4
Cc1occc(=O)c1O | 1.4 | 3.8 | -53.4* | 7.9 | 1.6
Cc1ccc(CN2CCC(C(=O)c3ccc(F)cc3)CC2)cc1 | -13.4 | / | -121.9* | / | /
Cc1ccccc1Cc1c(C)nc2c(C(=O)NCc3ccc4c(c3)OCO4)cnn2c1C | -21.6 | -4.5 | -81.3* | -14.9 | 4.2
COc1ccc(CCNCC(O)COc2ccc(Cl)cc2)cc1OC (stereo not drawn) | -10.0 | -7.2 | 0.0 | 10.8 | 17.3
Cc1cccc(NS(=O)(=O)c2ccc(NC(=O)N3CCCC3)cc2)c1 | -11.9 | -1.1 | / | 15.9 | 2.1
CCc1cc(SC#N)cc(C)c1NC(=O)CCl | -6.8 | 0.4 | -56.3* | 12.5 | 6.3
O=C(Nc1ccc2nc(SCC(=O)N3CCOCC3)sc2c1)c1ccc(Cl)cc1 | 4.1 | -1.5 | / | -37.6* | 4.1
O=C1CN(C(=O)c2c(F)cccc2Cl)C(c2ccc(F)cc2)c2cc(Br)ccc2N1 (stereo not drawn) | 6.3 | -1.1 | / | -23.6 | -0.6
CN(C)CCNC(=O)C(=O)NCC(c1cccnc1)N1CCN(c2ccccc2)CC1 (stereo not drawn) | 4.6 | -3.8 | / | -32.8* | 5.2
OC(CNCCc1ccc(Cl)cc1)COc1ccc2ccccc2c1 (stereo not drawn) | -8.7 | -1.1 | 13.9 | 6.9 | 33.5*
COc1ccc(C(CCNC(C)c2ccccc2)C(C)C)cc1 (stereo not drawn) | -9.4 | 0.2 | -7.1 | 3.7 | 13.9
OC(CC#CCN1CCOCC1)(c1ccccc1)c1ccccc1 | -7.4 | -6.8 | 6.4 | -30.6* | -2.9
Cc1nn(C(C)(C)C)c(OC(=O)C(C)(C)C)c1Sc1ccccc1 | -5.7 | 8.5 | / | 20.3 | 2.5
CCCc1cc(=O)[nH]c(Nc2ccc(C)c(O)c2)n1 | 9.1 | -2.0 | / | -1.0 | -0.5
